The list is not random: actives were taken first. Their share in the collection is about 3.5%.
TMEM16A inh: blocks the mouse calcium-activated chloride channel TMEM16A; Q8BHY3; HEK293 TMEM16A/YFP iodide influx fluorescence, ionomycin; normalized B-score (activity score, 25-100; higher = stronger inhibition) at 10 µM; 310,000 compounds, 1.2% hits; AID 588511;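 active means ratio plate-corrected score three or more library SD toward inhibition, starting fluorescence score within five deviations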;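 further: score derived from kinetic fluorescence span divided by baseline fluorescence per well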
KCNK9 block: blocks the human KCNK9 two-pore domain potassium channel; B-score at 10 µM; 310,000 compounds, 1.2% hits; HEK293 KCNK9, FluxOR thallium flux fluorescence; hits give low values; Q9NPC2;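 active means ratio B-score over 3 SD below the library mean, with starting fluorescence within 5 SD of its mean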;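 further: negative B-score means less thallium flux so channel inhibition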
Kir21 inh: inhibitors of mouse Kir2.1 inward-rectifier potassium channel; HEK293-Kir2.1, FluxOR thallium flux fluorescence; hits give low values; B-score at 10 µM; 310,000 compounds, 0.85% hits; AID 1672;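 active means fluorescence ratio B-score at or below minus 3 SD of library scores, with starting-brightness B-score within 2 SD, cut at about -4.2 in these data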;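 further: channel flux triggered by added potassium and thallium sulfate stimulus; B-score of peak minus minimum fluorescence over baseline after thallium stimulus; more negative B-score means stronger Kir2.1 block with less thallium influx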
Target sequence (P35561 whole entry, looked up): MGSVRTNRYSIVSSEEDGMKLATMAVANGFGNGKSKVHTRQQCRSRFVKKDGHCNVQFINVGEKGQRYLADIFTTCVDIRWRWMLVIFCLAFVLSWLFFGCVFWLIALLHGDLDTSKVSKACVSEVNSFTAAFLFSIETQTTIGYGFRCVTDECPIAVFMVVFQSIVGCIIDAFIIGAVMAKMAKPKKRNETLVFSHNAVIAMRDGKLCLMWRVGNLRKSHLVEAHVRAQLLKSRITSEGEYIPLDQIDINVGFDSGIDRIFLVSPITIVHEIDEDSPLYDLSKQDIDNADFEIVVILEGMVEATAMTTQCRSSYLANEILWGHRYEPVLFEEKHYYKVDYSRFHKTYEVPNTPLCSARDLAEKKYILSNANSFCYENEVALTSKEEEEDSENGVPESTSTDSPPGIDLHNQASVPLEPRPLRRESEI
ANO1 activ: activators or potentiators of mouse TMEM16A chloride channel | Q8BHY3 | HEK293 TMEM16A/YFP-H148Q/I152L, iodide quench fluorescence; hits give low values | B-score at 10 µM | 340,000 compounds, 0.3% hits;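 active means fluorescence-ratio B-score plate-corrected deviation score at least 3 library SD below zero, with starting fluorescence score within 5 deviations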;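 further: channel opened by trigger with iodide after compound preincubation; score built on the fluorescence ratio of max minus min over baseline; more negative score means more quench and so TMEM16A activation or potentiation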
KCNK3 inh: human KCNK3 channel inhibition, primary screen. O14649. CHO-KCNK3 thallium flux, FluxOR fluorescence; hits give low values. B-score at 10 µM. 340,000 compounds, 0.84% hits;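 active means B-score under library mean minus 4 SD, starting fluorescence ratio at most library mean plus 5 SD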;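 further: more negative B-score means stronger inhibition of thallium flux through KCNK3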
The depositor's hits bear a star; i = inactive; . = not tested or not shown.

SMILES | TMEM16A inh | KCNK9 block | Kir21 inh | ANO1 activ | KCNK3 inh
CNc1ccc2nc3ccccc3[n+](C)c2c1 | i | i | -0.45 | -5* | i
O=S(=O)(c1ccccc1)N1CCCCC1c1cccnc1 (configuration not stated) | i | i | -2.5 | i | i
CC1c2ccccc2-n2nncc2CN1C (configuration not stated) | . | . | . | . | i
CC1(C)CSC(=NCc2ccccc2)N1 | i | i | 0.11 | -6.4* | i
CCN(CCO)c1ccc(N=Cc2c(O)n(C)c(=S)[nH]c2=O)cc1 | i | i | -4.1 | -10* | i
C=C(C)[C@@H]1[C@H]2OC(=O)[C@H]1[C@]1(O)C[C@H]3O[C@]34C(=O)O[C@H]2[C@]14C | . | . | . | i | i
CCCCCn1c(=O)c(C(=O)Nc2cnccn2)c(O)c2ccccc21 | i | i | -0.18 | -6.5* | -10*
Cc1ccc(CNCCc2ccccc2F)cc1 | i | i | -2.3 | i | i
C=CCC1(CCCCC)C(=O)NC(=S)NC1=O | . | . | . | i | i
Oc1ccc(O)c2c1C1(Cl)C(Cl)=C(Cl)C2(Cl)C1(Cl)Cl | . | . | . | i | i
Cc1ccc(C(=O)N[C@@H](C)CN2C3=NC[C@H](Cc4ccccc4)N3C[C@H]2Cc2ccc(O)cc2)cc1Br | i | i | -5.4* | . | .
Clc1ccc2c(c1)C(OC1CN3CCC1CC3)c1ccccc1CS2 (configuration not stated) | i | i | -5.9* | i | i
COC1/C=C/C=C(\C)Cc2cc(O)c(Cl)c(c2)N(C)C(=O)CC(OC(=O)C(C)C)C2(C)OC2C(C)C2CC1(O)NC(=O)O2 (configuration not stated) | . | . | . | -5* | i
CCOC(=O)C1(c2ccccc2)CCN(CCC(=O)Nc2cccc(Br)c2)CC1 | . | . | . | i | i
N#CCP(=S)(c1ccccc1)c1ccccc1 | i | i | -1.3 | i | i
c1ccc(CCN2CCCCC2)nc1 | . | . | . | i | i
Cc1ccccc1-[n+]1c(-c2ccccc2)cc(-c2ccccc2)cc1-c1ccccc1 | 100* | i | -16* | i | i
CC1CCN(C(CC(=O)c2ccccc2)C(=O)c2ccccc2)CC1 (configuration not stated) | . | . | . | i | -9.1*
Oc1cccc2cccnc12 | i | -11* | -0.48 | . | .
COc1ccc(CCNCc2ccncc2)cc1 | i | i | 0.7 | i | i
Nc1c(Cl)cc([N+](=O)[O-])cc1Cl | i | . | . | i | i
CCN1C(=O)C(=Cc2ccc(N3CCOCC3)o2)C(=O)N(CC)C1=S | i | i | -0.99 | -5.5* | i
CCC(=NCCCN(CC)CC)c1c(O)n(C2CCCCC2)c(=O)[nH]c1=O | 100* | i | -1.1 | i | i
C[C@]1(O)CC[C@H]2[C@@H]3CCC4=CC(=O)CC[C@]4(C)[C@@]3(F)[C@@H](O)C[C@@]21C | . | . | . | i | -9.8*
C=C1C(=O)OC2CC(C)C3C=CC(=O)C3(C)C(O)C12 (configuration not stated) | . | . | . | i | i
SMILES | TMEM16A inh | KCNK9 block | Kir21 inh | ANO1 activ | KCNK3 inh
Cc1cc(OCC(=O)O)c2c3c(c(=O)oc2c1)CCCC3 | i | i | -0.28 | i | i
C=C1C(=O)O[C@@H]2C[C@@H](C)[C@@H]3C=CC(=O)[C@@]3(C)[C@@H](OC(=O)CC(=O)O[C@H]3[C@@H]4C(=C)C(=O)O[C@@H]4C[C@@H](C)[C@@H]4C=CC(=O)[C@]43C)[C@H]12 | i | i | -4.7* | i | i
O/N=C/c1c[nH]c2ccccc12 | i | i | 0.01 | i | i
CCN(CC)c1ccc(N=Cc2c(O)n(Cc3ccco3)c(=O)[nH]c2=O)cc1 | i | i | -0.98 | i | i
Fc1ccccc1CCNCc1cccc2ccccc12 | i | i | -12* | i | i
CN1CC(C(=O)c2ccccc2)C(c2ccccc2)C1 (configuration not stated) | i | i | -2.3 | i | i
ClC1=C(Cl)C2(Cl)C3C(Cl)C=CC3C1(Cl)C2(Cl)Cl (configuration not stated) | . | . | . | -16* | i
CCCCC1C(=O)NC(=S)N(C)C1=O (configuration not stated) | . | . | . | i | i
CCC(=NCc1ccc(F)cc1)c1c(O)n(C)c(=O)n(C)c1=O | 100* | i | -1.2 | i | i

Screens from PubChem BioAssay.
